Measured values published in PubChem BioAssay AID1159580 (chemical genetic matrix, 2015).
“And” between values parts separate entries of the source, which are not always exact repeats. Identical values can stand only once. Among all 5,500 compounds or so, about 2,000 (36%) were called active. About 18% were inconclusive and are not listed. No stated cut-off is given here; in the data, active means normalized growth mostly below about 0.91 (no sharp cut-off); inconclusive means no clear call, values can overlap the other calls; inactive means mostly above about 0.92. This is one part of the list.

Test: chemical genetic growth profiling, strain panel (AID 1159580);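 further: tested at 20 µM; growth read once vehicle control cultures reached saturation at 30 °C; 1 = growth at the plate median or of vehicle wells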
Conditions: S. cerevisiae deletion strains, growth OD

Measured: normalized growth

Nc1ncnc2c1ncn2[C@@H]1O[C@H](CO)[C@@H](O)[C@@H]1O
inactive: locus YAL013W, strain DEP1, stronger effect = lower value 1.01 | locus YAL021C, strain ccr4, stronger effect = lower value 1 | locus YAL026C, strain drs2, stronger effect = lower value 1.01 | locus YAL030W, strain snc1, stronger effect = lower value 1.01 | locus YBL061C, strain skt5, stronger effect = lower value 1.01 | locus YBR009C, strain hhf1, stronger effect = lower value 1.01 | locus YBR021W, strain FUR4, stronger effect = lower value 1 | locus YBR023C, strain chs3, stronger effect = lower value 1.01 | locus YBR171W, strain sec66, stronger effect = lower value 1.02 | locus YBR229C, strain ROT2, stronger effect = lower value 1.01 | locus YBR231C, strain swc5, stronger effect = lower value 0.997 | locus YBR279W, strain paf1, stronger effect = lower value 1.01 | locus YCL011C, strain gbp2, stronger effect = lower value 1.01 | locus YCL016C, strain dcc1, stronger effect = lower value 1 | locus YCL029C, strain bik1, stronger effect = lower value 1.05 | locus YCL061C, strain MRC1, stronger effect = lower value 1.01 | locus YCL069W, strain vba3, stronger effect = lower value 1.02 | locus YCR088W, strain abp1, stronger effect = lower value 1.01 | locus YDL005C, strain med2, stronger effect = lower value 1.02 | locus YDL035C, strain GPR1, stronger effect = lower value 1.01 | locus YDL040C, strain nat1, stronger effect = lower value 1.01 | locus YDL074C, strain BRE1, stronger effect = lower value 1.01 | locus YDL101C, strain DUN1, stronger effect = lower value 1.01 | locus YDL134C, strain PPH21, stronger effect = lower value 1.01 | locus YDL185W, strain tfp1, stronger effect = lower value 1.02 | locus YDL192W, strain arf1, stronger effect = lower value 1.03 | locus YDR001C, strain nth1, stronger effect = lower value 1.01 | locus YDR069C, strain doa4, stronger effect = lower value 1.01 | locus YDR101C, strain arx1, stronger effect = lower value 1.03 | locus YDR137W, strain rgp1, stronger effect = lower value 1.03 | locus YDR150W, strain NUM1, stronger effect = lower value 1.01 | locus YDR159W, strain sac3, stronger effect = lower value 1.01 | locus YDR162C, strain NBP2, stronger effect = lower value 1.01 | locus YDR195W, strain ref2 1.02 | locus YDR297W, strain sur2, stronger effect = lower value 1.01 | locus YDR318W, strain mcm21, stronger effect = lower value 1.04 | locus YDR334W, strain swr1, stronger effect = lower value 1.01 | locus YDR335W, strain msn5, stronger effect = lower value 1 | locus YDR388W, stronger effect = lower value 1.02 | locus YDR392W, strain spt3, stronger effect = lower value 0.986 | locus YDR502C, strain sam2, stronger effect = lower value 1.03 | locus YEL003W, strain gim4, stronger effect = lower value 1.02 | locus YEL037C, strain rad23, stronger effect = lower value 1.01 | locus YEL061C, strain CIN8 (second series), stronger effect = lower value 1.02 | locus YEL061C, strain CIN8, stronger effect = lower value 1.01 | locus YER015W, strain faa2, stronger effect = lower value 1.01 | locus YER016W, strain bim1, stronger effect = lower value 1.01 | locus YER110C, stronger effect = lower value 1.04 | locus YER111C, strain swi4, stronger effect = lower value 1.01 | locus YER155C, strain BEM2 (second series), stronger effect = lower value 1.02 | locus YER155C, strain BEM2, stronger effect = lower value 1 | locus YER167W, strain BCK2, stronger effect = lower value 1.01 | locus YFR010W, strain ubp6, stronger effect = lower value 1.02 | locus YGL078C, strain dbp3, stronger effect = lower value 1.02 | locus YGL086W, strain mad1, stronger effect = lower value 1.01 | locus YGL167C, strain pmr1, stronger effect = lower value 1.02 | locus YGL173C, strain kem1, stronger effect = lower value 1.01 | locus YGL227W, strain vid30, stronger effect = lower value 1.01 | locus YGL240W, strain doc1, stronger effect = lower value 1.02 | locus YGL248W, strain PDE1, stronger effect = lower value 1.01 | locus YGL253W, strain hxk2, stronger effect = lower value 1.02 | locus YGR078C, strain PAC10, stronger effect = lower value 1.01 | locus YGR135W, strain pre9, stronger effect = lower value 1.03 | locus YGR229C, strain SMI1, stronger effect = lower value 1.01 | locus YGR252W, strain gcn5, stronger effect = lower value 1.06 | locus YHR013C, strain ard1, stronger effect = lower value 1.03 | locus YHR027C, strain rpn1, stronger effect = lower value 1.01 | locus YHR030C, strain SLT2, stronger effect = lower value 1.01 and 0.991 | locus YHR079C, strain IRE1 (second series), stronger effect = lower value 1.02 | locus YHR079C, strain IRE1, stronger effect = lower value 0.995 | locus YHR094C, strain hxt1, stronger effect = lower value 1.02 | locus YHR129C, strain ARP1, stronger effect = lower value 1 | locus YHR142W, strain chs7, stronger effect = lower value 1.03 | locus YHR200W, strain rpn10, stronger effect = lower value 1.03 | locus YIL066C, strain RNR3, stronger effect = lower value 1.01 | locus YIL073C, strain SPO22, stronger effect = lower value 1.08 | locus YIL125W, strain kgd1, stronger effect = lower value 1.02 | locus YIR030C, strain dcg1, stronger effect = lower value 1.03 | locus YJL092W, strain hpr5, stronger effect = lower value 1.01 | locus YJL095W, strain BCK1 (second series), stronger effect = lower value 1.01 | locus YJL095W, strain BCK1, stronger effect = lower value 1.03 and 0.999 | locus YJL115W, strain asf1, stronger effect = lower value 1.01 | locus YJL129C, strain trk1, stronger effect = lower value 1.01 | locus YJL134W, strain LCB3, stronger effect = lower value 1.01 | locus YJL154C, strain vps35, stronger effect = lower value 1.02 | locus YJL164C, strain tpk1, stronger effect = lower value 1.03 | locus YJL166W, strain qcr8, stronger effect = lower value 1.01 | locus YJL168C, strain set2, stronger effect = lower value 1.03 | locus YJL187C, strain SWE1 (second series), stronger effect = lower value 1.02 | locus YJL187C, strain SWE1, stronger effect = lower value 1.01 | locus YJR043C, strain POL32, stronger effect = lower value 1.02 | locus YJR066W, strain TOR1, stronger effect = lower value 0.943
